Only some compounds are listed: those with a hit (about 2.5% of all), similar ones and a draw of the others.
Pol iota inh: qHTS for Inhibitors of Polymerase Iota. AID 588590, 2011. Pol iota fluorescent replication assay, 10 min. DNA polymerase iota (Homo sapiens), Q9UNA4. Potency, µM (series often up to 115 µM), without a hit: at the top dose activity, negative = inhibition, usual class: inhibitors. 390,000 compounds, 1% hits
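Fluorescent replication assay read twice, at 0 min and 10 min after adding 50 nM (final) substrate. Enzyme (10 nM) and compounds were first incubated 15 min at room temperature; enzyme-free buffer wells were negative controls.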
WRN inhibitor: qHTS for Inhibitors of WRN Helicase. Bifunctional 3'-5' exonuclease/ATP-dependent helicase WRN (Homo sapiens), Q14191. WRN helicase unwinding, fluorescent forked duplex, kinetic. Potency, µM (series often up to 114 µM), without a hit: at the highest dose activity change, negative = inhibition, hits mostly inhibitors. 360,000 compounds, 0.46% hits. AID 651768, 2012; further: on the % scale 0 is the no-effect control and ±100 the full control effect; nearly all actives have a fitted effect of over 55% in size
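WRN at 20 nM final preincubated with compound 15 min at room temperature; reaction started with 100 nM fluorophore/quencher forked duplex oligonucleotide and 2 mM ATP final. Unwinding followed kinetically by red fluorescence (ex 525, em 598 nm).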
L3MBTL1 block: qHTS Assay for the Inhibitors of L3MBTL1; Lethal(3)malignant brain tumor-like protein 1 (Homo sapiens), Q9Y468; AlphaScreen L3MBTL1–H3K9me1 peptide binding; Potency, µM (top dose mostly 57.1 µM), inactives show at the top dose activity, negative = inhibition, most hits filed as inhibitors; 230,000 compounds, 0.66% hits; AID 485360, 2010; further: on the % scale 0 is the no-effect control and ±100 the full control effect; nearly all actives have a fitted effect of over 60% in size
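Read-out is AlphaScreen signal from streptavidin donor and nickel chelate acceptor beads (10 ug/mL final each) bridging L3MBTL1 (50 nM) and biotinylated K9-monomethylated H3(1-15) peptide (75 nM), after 30 min compound exposure at room temperature.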
Pol beta inh: qHTS Assay for Inhibitors of DNA Polymerase Beta. Pol beta primer extension/strand displacement, fluorescence kinetic. P06746. 340,000 compounds, 1.3% hits. AID 485314, 2010. Potency, µM (top dose mostly 114 µM), for the others: at the top dose activity change, negative = inhibition, usual class: inhibitors; further: on the % scale 0 is the no-effect control and ±100 the full control effect
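Pol beta (10 nM) was preincubated with compound for 15 min at room temperature. The reaction was then started with 50 nM substrate and read immediately and after a further 10 min at room temperature.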
Pol kappa inh: qHTS for Inhibitors of Polymerase Kappa; AID 588579, 2011; 400,000 compounds, 0.53% hits; purified Pol kappa, fluorescent DNA synthesis assay, 10 min; Potency, µM (titrated, usually from 107 µM), inactives show top-dose activity, negative = inhibition, actives largely listed as inhibitors; further: on the % scale 0 is the no-effect control and ±100 the full control effect
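50 nM final substrate added after 15 min RT preincubation of 10 nM Pol kappa with compound; fluorescence read at 0 and 10 min.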
POLH inh: qHTS for Inhibitors of Polymerase Eta; 390,000 compounds, 1.2% hits; DNA polymerase eta (Homo sapiens), Q9Y253; AID 588591, 2011; Potency, µM (series often up to 114 µM), inactives show at the top dose activity change, negative = inhibition, hits mostly inhibitors; recombinant Pol eta, fluorescent DNA replication assay; further: on the % scale 0 is the no-effect control and ±100 the full control effect
Target sequence (Q9Y253 whole entry, looked up): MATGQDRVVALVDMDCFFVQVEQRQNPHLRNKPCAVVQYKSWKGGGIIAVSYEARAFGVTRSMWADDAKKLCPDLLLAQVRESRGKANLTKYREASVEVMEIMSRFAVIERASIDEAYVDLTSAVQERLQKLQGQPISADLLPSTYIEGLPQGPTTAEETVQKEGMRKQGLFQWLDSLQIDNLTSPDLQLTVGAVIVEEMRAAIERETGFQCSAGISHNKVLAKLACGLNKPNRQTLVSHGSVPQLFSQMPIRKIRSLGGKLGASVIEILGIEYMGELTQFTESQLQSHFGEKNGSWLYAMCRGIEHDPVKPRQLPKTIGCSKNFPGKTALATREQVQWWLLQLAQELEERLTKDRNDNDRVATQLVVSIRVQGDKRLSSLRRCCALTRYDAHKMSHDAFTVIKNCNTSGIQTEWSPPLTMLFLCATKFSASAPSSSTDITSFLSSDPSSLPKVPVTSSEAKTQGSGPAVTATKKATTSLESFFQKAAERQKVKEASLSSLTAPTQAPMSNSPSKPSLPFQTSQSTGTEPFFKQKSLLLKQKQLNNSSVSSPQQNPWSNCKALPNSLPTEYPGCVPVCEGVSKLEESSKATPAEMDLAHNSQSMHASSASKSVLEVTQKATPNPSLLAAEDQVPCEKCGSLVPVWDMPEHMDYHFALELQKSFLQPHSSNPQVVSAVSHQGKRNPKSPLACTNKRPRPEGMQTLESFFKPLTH
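Pol eta at 10 nM preincubated with compounds 15 min at room temperature; reaction started with fluorescent substrate (50 nM final) and read kinetically at 0 and 10 min.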
Numbers without * were called inactive; ? = inconclusive; · = no result shown; [ ] = another dose, or the depositor's remark. The call rests on the fitted dose curve; in most records, active means well fitted curve in the direction sought with a large enough effect; inconclusive means small, poorly fitted or top-dose-only effect, or another doubt; inactive means no such curve, though single readings can be large; an effect the other way counts as inactive or inconclusive. Potency means the concentration at half of the fitted maximal effect.

SMILES	Pol iota inh	WRN inhibitor	L3MBTL1 block	Pol beta inh	Pol kappa inh	POLH inh
COC1=C(Nc2ccc(C)cc2)C(=O)c2ccccc2C1=O	?	-27.6%	15.8µM*	?	-15.7%	-13.6%
O=C(N/N=C/c1ccc([N+](=O)[O-])o1)c1ccc(NS(=O)(=O)c2cccs2)cc1	50.1µM*	-9.9%[11.6 µM]	-7.0%	?	-33.8%	31.6µM*
COc1cc(OC)cc(C(=O)NCC(=O)OCC(=O)N2c3ccccc3NC(=O)C2(C)C)c1	18.2%	-0.1%	-8.3%	?	-16.4%	11.1%
Cc1ccccc1N=Cc1cccc(O)c1O	?	11.2µM*	2.51µM*	3.55µM*	10µM*	?
O=C(N/N=C/c1ccccc1Cl)c1[nH]c2ccc(Br)cc2c1-c1ccccc1	79.4µM*	25.1µM*	-6.6%	?	?	50.1µM*
CCOc1ccccc1Nc1nc2ccccc2c2nncn12	-24.4%	·	·	23.8%	6.5%	-2.9%
CCOC(=O)COc1nc(-c2ccco2)cc(-c2ccco2)c1C#N	50.1µM*	-15.5%	-5.6%	?	?	-0.8%
COCCN(C(=O)CSc1n[nH]c(-c2ccc(OC)cc2)n1)c1c(N)n(Cc2ccccc2)c(=O)[nH]c1=O	17.5%	-12.7%	7.4%	·	-13.1%	-1.4%
O=C(O)/C(=C\c1cccc(F)c1)c1ccc(S(=O)(=O)N2CCCC2)s1	-21.3%	-5.4%	-3.1%	·	-6.0%	?
CCOc1ccc2cc(C3CC(c4ccco4)=NN3S(C)(=O)=O)c(=O)[nH]c2c1 (stereo not drawn)	35.5µM*	-3.6%[11.6 µM]	·	15.8%	-26.6%	?
O=C(CSc1nc2ncccc2[nH]1)Nc1cc(F)ccc1F	27.7%	·	·	44.5%	12.3%	1.9%
O=C(COC(=O)/C=C/c1ccco1)NCCN1C(=O)CSC1=O	-16.0%	-5.2%	·	·	-19.8%	50.1µM*
CN(C)c1ccc(C=c2c3ccccc3n3c2c2ccccc2[n+]3C)cc1	?	10µM*	·	·	-18.9%	?
COc1ccccc1NC(=O)CSc1sc2c(O)cc(=O)[nH]c2c1C#N	2.82µM*	50.1µM*	·	0.562µM*	50.1µM*	20µM*
N#CC1=C(N)OC2=C(CCC/C2=C/c2ccoc2)C1c1ccoc1 (stereo not drawn)	·	·	15.8µM*	14.1µM*	·	·
COC1=C(OC)C(=O)c2ccccc2C1=O	22.4µM*	·	·	28.2µM*	-5.2%[60.1 µM]	?
CN(c1cc2c(c3c1ccn3C)C1CCC2O1)C1CCCCC1 (stereo not drawn)	·	-3.4%	·	·	·	·
CC1CCCC(NC(=O)CN2C(=O)NC(C)(c3cc(F)ccc3F)C2=O)C1C (stereo not drawn)	30.7%	-1.0%	3.6%	·	0.9%	-15.8%
C[C@@]12C(=O)N(CC3CCCO3)CC(=O)N1[C@H]1c3cc(Cl)ccc3OC[C@@H]1[C@@H]2c1ccccc1 (stereo partly drawn)	5.2%	-0.6%	-2.3%	·	16.0%	-11.2%
CC(=O)C1=C(O)C(=O)N(CCc2c[nH]c3ccccc23)C1c1ccco1 (stereo not drawn)	?	-6.2%	·	31.6µM*	-11.3%	-15.9%
CCCCCCCNC1=CC(=O)CC(c2ccco2)C1 (stereo not drawn)	?	-26.8%	?	11.2µM*	-24.9%	-24.3%
Cc1cc(-c2csc(NC(=O)c3ccc(=O)[nH]c3)n2)c(C)n1Cc1ccccc1	2.9%	-0.6%	?	20µM*	-7.1%	-14.1%
COc1ccc(NC(=O)CSc2nnc(-c3ccccn3)n2N)c(OC)c1	-2.7%	-9.6%	?	1.9%	-4.5%	-3.0%
CCOc1ccc(NC(=O)CSc2nc(-c3ccc(OC)cc3)nc3c2Cc2c(CO)cnc(C)c2O3)cc1	?	·	·	39.8µM*	-3.2%	-2.4%
CCc1ccc(-c2nc3c(c(SCc4ccc(F)cc4)n2)Cc2c(CO)cnc(C)c2O3)cc1	24.9%	·	·	15.6%	-0.8%	-15.4%
SMILES	Pol iota inh	WRN inhibitor	L3MBTL1 block	Pol beta inh	Pol kappa inh	POLH inh
COc1cc(/C=C2\SC(=S)N(CC(=O)O)C2=O)ccc1OC(=O)c1ccco1	218.5%	-21.6%	·	15.2%	-6.3%	1.0%
Cc1nc2scc(C)n2c(=O)c1S(=O)(=O)NCc1ccccc1Cl	9.6%	-3.1%	·	36.0%	-0.1%	-0.5%
C=CCn1cccc(/C=C/C(=O)c2ccc(C(C)(C)C)cc2)c1=S	?	-13.4%	28.2µM*	-0.2%	-18.9%	?
Cc1ccc([N+](=O)[O-])cc1N(CC(=O)N1CCCCC1)S(C)(=O)=O	49.9%	-5.6%	-0.1%	3.2%	-19.3%	0.1%
COc1cc(/C=C2\C=Cc3ccccc32)ccc1N(C)C	?	·	·	·	1.2%	·
CCOc1c(OC(C)=O)ccc(/C=C2\N=C(SCC)SC2=O)c1[N+](=O)[O-]	6.9%	-4.5%	-7.9%	-4.7%	-4.4%	-14.1%
O=S(=O)(c1ccccc1F)N1CCC(Oc2ccc(-n3cnnn3)cc2)CC1	-22.7%	-5.7%	·	1.5%	-21.8%	-14.9%
Cc1nc2ccccn2c1C(=O)N/N=C/c1ccccc1[N+](=O)[O-]	35.4%	-13.5%	-4.1%	4.0%	-2.4%	-12.4%
COc1ccc(OCC(=O)N2CCN(C(=O)Cc3ccccc3)CC2)cc1	14.6%	9.1%	-0.1%	-10.8%	-4.4%	-2.2%
CCc1nnc(NS(=O)(=O)c2ccc(N3C(=O)C4CC=C(Cl)CC4C3=O)cc2)s1 (stereo not drawn)	?	-19.1%[11.6 µM]	·	26.8%	-17.4%	44.7µM*
CCc1ccc(/C=C/C(=O)c2cc(Br)ccc(=O)c2O)cc1	?	-26.6%	·	15.8µM*	?	?
O=C(Cc1cccs1)N1CCN(c2ccc(F)cc2)CC1	9.8%	-4.5%	0.6%	10.0%	-4.7%	-15.1%
Cc1cc(C)cc(NC(=O)Cc2ccc(S(=O)(=O)N3CCCC3)s2)c1	-16.2%	-32.1%	4.6%	·	-23.5%	1.4%
O=C(NCCN1CCC(n2c(=O)[nH]c3ccccc32)CC1)c1cccnc1	·	-1.4%	·	·	·	·
CN1CCc2cccc3c2[C@H]1Cc1ccc(O)c(O)c1-3	17.8µM*	-16.2%	?	2.5%	-5.7%	-0.9%
COc1ccc(C(=O)NCCn2cc(SCC(=O)Nc3ccc(C)cc3)c3ccccc32)cc1	-24.0%	·	·	-0.5%	-11.5%[60.1 µM]	-4.9%
CC1CCN(C2=C(NS(=O)(=O)c3ccc(Cl)cc3)C(=O)c3ccccc3C2=O)CC1	28.0%	-5.3%	15.8µM*	-25.3%	4.0%	0.1%
